Pin1 inhibitor = qHTS Assay to Find Inhibitors of Pin1; Peptidyl-prolyl cis-trans isomerase NIMA-interacting 1 (Homo sapiens), Q13526; Pin1 FP peptide displacement, HiFluor488, 10 min; Potency, µM (series often up to 115 µM), for the others: at the top dose activity, negative = inhibition, actives largely listed as inhibitors; actives 0.009% (n = 390,000); active = well fitted inhibition curve with a large enough effect in the polarisation, with a control signal flat, not every such curve was filed as active; inconclusive = small, poorly fitted or top-dose-only effect, or effect the other way, or a change in a side signal; inactive = no such curve, though single readings can be large or run the other way; the % refers to the polarisation; note: % is set by controls: 0 for no effect and ±100 for the full control effect
Target sequence (Q13526 whole entry, looked up): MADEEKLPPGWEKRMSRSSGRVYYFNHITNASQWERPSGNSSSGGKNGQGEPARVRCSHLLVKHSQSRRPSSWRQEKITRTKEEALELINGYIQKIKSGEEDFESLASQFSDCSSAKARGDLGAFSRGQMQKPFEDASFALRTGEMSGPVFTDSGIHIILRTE
GLP1R inv ag = qHTS of GLP-1 Receptor Inverse Agonists (Inhibition Mode) | actives 1.6% (n = 410,000) | HEK293 GLP-1R CRE-luciferase, luminescence, 24 h; GLP-1R form is constitutively active | Glucagon-like peptide 1 receptor (Homo sapiens), P43220 | Potency, µM (highest dose often 38.3 µM), without a hit: at the top dose activity change, negative = inhibition, most hits filed as inhibitors; note: % is set by controls: 0 for no effect and ±100 for the full control effect; nearly all actives have a fitted effect of over 55% in size
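Luminescence readout: a drop in cAMP-driven luciferase signal flags inverse agonism at a constitutively active GLP-1R stably expressed in HEK293. Compound exposure lasted 24 hr at 37 deg C, 5% CO2.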
GLP-1R agonist = qHTS of GLP-1 Receptor Agonists. HEK293 GLP-1R CRE-luciferase, luminescence, 4-6 h; cells express a hypersensitive GLP-1R form. actives 0.007% (n = 380,000). Glucagon-like peptide 1 receptor (Homo sapiens), P43220. AID 624172, 2012. Potency, µM (doses to about 45.6 µM), inactives show at the highest dose activation, actives largely listed as activators; note: % of control where 0% means no effect
GLP1R cytotox = qHTS of GLP-1 Receptor Inverse Agonists: Cytotox Screen; HEK293 cAMP-luciferase reporter cells, luminescence, 24 h; Potency, µM (series often up to 38.3 µM), for inactives: at the top dose activity change, negative = inhibition, hits mostly inhibitors; actives 0.13% (n = 410,000); AID 624418, 2012;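 note: loss of luciferase light is scored as toxicity; % is set by controls: 0 for no effect and ±100 for the full control effect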
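Seeding density was 200 cells/uL; after overnight-length (12 h) culture, 23 nL compounds went on for 24 h at 37 °C. Readout used a luciferase detection reagent, luminescence taken after 12 min at room temperature.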
Tb PFK inh = qHTS Assay to Find Inhibitors of T. brucei phosphofructokinase. ATP-dependent 6-phosphofructokinase (Trypanosoma brucei brucei), O15648. Potency, µM (titrated, usually from 57.5 µM), without a hit: top-dose activity, negative = inhibition, actives largely listed as inhibitors. actives 0.17% (n = 330,000). T. brucei PFK, ADP-Glo luminescence. AID 485367, 2010;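 note: 0% = uninhibited 1x PFK enzyme wells and -100% = no-enzyme wells; nearly all actives have a fitted effect of over 60% in size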
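Luminescent ADP detection (ADP-Glo, two-step: ATP depletion then ADP-to-ATP conversion for luciferase) reported PFK activity after 45 min room-temperature reaction of 1.25 nM enzyme with 0.5 mM F6P and 0.1 mM ATP at pH 8.0.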
Tb PGK inh = qHTS Assay to Find Inhibitors of Phosphoglycerate Kinase. Phosphoglycerate kinase, glycosomal (Trypanosoma brucei brucei), P07378. PGK/GAPDH coupled, Kinase-Glo luminescence, 60 min. Potency, µM (highest dose often 57.5 µM), inactives show at the highest dose activity change, negative = inhibition, actives largely listed as inhibitors. actives 0.043% (n = 380,000). AID 602233, 2012; note: % is set by controls: 0 for no effect and ±100 for the full control effect; nearly all actives have a fitted effect of over 60% in size
Target sequence (P07378 whole entry, looked up): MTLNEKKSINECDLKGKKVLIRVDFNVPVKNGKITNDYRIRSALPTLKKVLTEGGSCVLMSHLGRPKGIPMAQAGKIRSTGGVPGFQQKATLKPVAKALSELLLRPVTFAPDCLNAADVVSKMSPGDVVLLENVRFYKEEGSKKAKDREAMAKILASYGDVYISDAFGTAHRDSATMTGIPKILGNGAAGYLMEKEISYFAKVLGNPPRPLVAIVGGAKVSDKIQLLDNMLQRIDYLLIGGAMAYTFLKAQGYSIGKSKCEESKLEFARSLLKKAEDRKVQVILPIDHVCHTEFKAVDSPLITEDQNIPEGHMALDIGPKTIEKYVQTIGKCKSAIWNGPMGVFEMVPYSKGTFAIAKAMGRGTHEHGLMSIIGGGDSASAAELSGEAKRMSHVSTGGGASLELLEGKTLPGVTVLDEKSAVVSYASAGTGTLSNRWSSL
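Luminescent ATP detection (Kinase-Glo Plus) follows a 60-minute room-temperature incubation, with wells lacking PGK as controls. Buffer: 100 mM TEA (pH 7.6), 5 mM MgCl2, 0.01% Tween-20. Coupling enzyme GAPDH (100 nM final) supplies unstable 1,3-BPG in-well.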
* = called active by the depositor; i = inactive; ? = inconclusive; . = not tested or not shown. Rows were chosen to be rich in hits. Some 1.8% of all compounds tested hit in one or more screens of this group. Unless noted, calls come from the whole dose curve; as a rule, active = well fitted curve in the direction sought with a large enough effect; inconclusive = small, poorly fitted or top-dose-only effect, or another doubt; inactive = no such curve, though single readings can be large; an effect the other way counts as inactive or inconclusive. Potency is the fitted concentration of half-maximal effect.

SMILES | Pin1 inhibitor | GLP1R inv ag | GLP-1R agonist | GLP1R cytotox | Tb PFK inh | Tb PGK inh
COc1cccc(/C=N/Nc2cc(-n3nc(C)cc3-c3ccccc3)ncn2)c1O | 36.7% | 3.55µM* | -32.8% | 2.24µM* | 5.3% | i
O=C(NC1CCCCCC1)c1c(O)c2cccc3c2n(c1=O)CCC3 | . | . | . | . | 0.2% | .
COc1cccc(-c2cn3c(n2)sc2cc(C(=O)NCc4ccccc4F)ccc23)c1 | -0.5% | 14.7% | . | 4.8% | . | i
CCCCn1nnnc1C(c1ccccc1)N1CCN(c2ccc(F)cc2)CC1 (stereo not given) | . | -25.3% | -1.6% | 6.6% | . | .
CSCCC(NS(=O)(=O)c1ccc2c(c1)oc(=O)n2C)C(=O)NCc1ccc(Cl)cc1 (stereo not given) | 4.6% | 8.2% | . | 2.7% | . | -7.9%
Cc1cc(C)c(NC(=O)CSc2nc3ccccc3nc2N2CCCCC2)c(C)c1 | 14.1% | 2.0% | . | 19.2% | . | -1.2%
CCOC(=O)C1C(=O)C=C(c2ccc(C)cc2)CC1c1ccc([N+](=O)[O-])cc1 (stereo not given) | 6.8% | 10µM* | -11.8% | 16.7% | -3.2% | 0.1%
CNC(=O)c1c(NC(=O)/C=C/c2ccccc2Cl)sc2c1CCC2 | 2.1% | 4.3% | 7.8% | 6.3% | . | 2.6%
CCN1CCN(CC(=O)Nc2cc(S(=O)(=O)N(CC)c3ccccc3)ccc2Cl)CC1 | 2.2% | 10µM* | 8.1% | ? | 2.5% | 8.0%
Cc1cccc(N2CC(c3nc4ccccc4n3CCC3CCCCC3)CC2=O)c1 (stereo not given) | -9.8% | 2.1% | . | -1.4% | . | i
CC(C)=CCC[C@H](C)C[C@@H]1Cc2[nH][nH]c(=O)c2[C@@H](c2ccc(F)cc2)O1 | . | 5.62µM* | 5.9% | -15.8% | . | .
COc1ccc(C2c3c(ncn(CCc4ccccc4)c3=N)Oc3ccc4ccccc4c32)cc1OC (stereo not given) | 2.9% | . | . | . | . | .
Cc1cc2c(s1)c1cnn(Cc3c(F)ccc(F)c3F)c(=O)c1n2C | 27.0% | . | . | . | . | .
Cc1ccc2nc(N3C(=O)CNC3=S)sc2c1 | 8.2% | ? | 10.7% | ? | 0.9% | -3.5%
O=C1OCCN1C(=O)[C@H]1[C@H](c2ccc([N+](=O)[O-])cc2)C(c2ccc(F)cc2)=NN1c1ccc(Br)cc1 | ? | 10µM* | -1.7% | -14.8% | 0.3% | 6.2%
CC(=O)Nc1ccc(OCc2cccc(C3Nc4ccccc4C(=O)N3Cc3ccco3)c2)cc1 (stereo not given) | 22.6% | . | . | . | . | .
CC1=C(c2ccc(Cl)cc2)S(=O)(=O)NC1=NCCCN1CCN(c2cc(C)ccc2C)CC1 | 21.2% | ? | . | 2.4% | . | -21.0%
COC(=O)c1ccc(CCc2cc(O)ccc2O)cc1 | 1.3% | ? | -1.7% | 10µM* | . | -9.8%
CN(C)S(=O)(=O)c1cccc(NC(=S)NC23CC4CC(CC(C4)C2)C3)c1 | -3.3% | 7.94µM* | 18.9% | -30.4% | 2.2% | -21.1%
O=S(=O)(c1ccc2ccccc2c1)N1CCN(C(=S)Nc2ccc(F)c(Cl)c2)CC1 | 19.7% | 4.47µM* | -3.8% | -21.7% | -0.5% | i
Cc1ccc2c(c1)N(C(=O)Nc1cccc3c1CCCC3)CC(C)O2 (stereo not given) | -4.0% | 10µM* | . | 24.0% | . | 4.7%
CCN(CC(=O)Nc1ccc(NC(C)=O)cc1)C(=O)c1cc(-c2ccccc2)nn1-c1ccccc1 | -1.3% | ? | -0.7% | 7.2% | -3.7% | -9.3%
O=C(c1ccc(OC2CCN(CCc3ccccc3)CC2)cc1)N1CCCC1 | -0.1% | ? | 10.5% | -3.0% | -1.8% | -4.7%
COc1ccc(CNC(=O)c2cnn(-c3ccc(F)cc3)c2-n2cccc2)cc1 | 0.3% | -23.1% | 2.0% | -3.8% | . | -4.2%
COc1ccc(-c2cc([C@H]3[C@@H]4C=CCC[C@@]4(C)C(=O)N3Cc3ccccc3)ccc2F)cc1 | ? | 10µM* | 5.6% | 4.1% | 2.3% | 6.2%
SMILES | Pin1 inhibitor | GLP1R inv ag | GLP-1R agonist | GLP1R cytotox | Tb PFK inh | Tb PGK inh
c1nc(NCc2ccoc2)c2cc(-c3ccc4c(c3)OCO4)ccc2n1 | 12.8% | . | . | . | . | .
CCOc1ccccc1NC(=O)c1c(NCc2ccc(OC)c(OC)c2OC)sc2c1CCC(C)C2 (stereo not given) | -1.2% | ? | . | -18.8% | . | -4.4%
Cc1cc(C)c(S(C)(=O)=O)c(Oc2cccc(Cl)c2)n1 | 0.8% | 4.8% | 0.1% | -3.2% | -7.0% | -0.8%
O=C(CNC(=O)c1ccc(C(F)(F)F)cc1)OC(C(=O)Nc1cc(C(F)(F)F)ccc1Cl)c1ccccc1 (stereo not given) | -2.3% | . | . | . | . | .
CC(C)(C)OC(=O)N(Cc1ccccc1)Cc1ccccc1OCc1cccc(NC(=O)C2CC2)c1 | 18.4% | 10µM* | 3.1% | -2.0% | . | 1.3%
Nc1c(-c2nc(-c3ccncc3)no2)nnn1CC(=O)Nc1ccccc1 | 5.5% | 9.9% | . | 0.1% | . | .
OCCN1CCN(Cc2cc(Cl)c3cccnc3c2O)CC1 | 0.8% | ? | -8.0% | ? | 0.0% | 6.7%
Oc1c(C(c2ccccc2F)N2CCN(c3ccccc3F)CC2)sc2nc(-c3ccco3)nn12 (stereo not given) | -3.2% | 14.0% | . | -4.5% | . | i
NS(=O)(=O)c1cccc(NC(=S)NC(=O)C23CC4CC(CC(C4)C2)C3)c1 | 0.1% | 1.26µM* | 10.1% | -16.2% | 5.5% | -4.7%
O=C(/C=C/c1ccc(S(=O)(=O)N2CCOCC2)cc1)NCc1ccc(Cl)cc1 | 21.6% | 3.55µM* | 11.7% | -1.3% | -25.4% | -0.2%
CCCC(=O)C1=C(O)C(C(=O)OC)C(C)(C)CC1=Nc1cccc2ccccc12 (stereo not given) | -1.6% | 7.94µM* | -6.4% | -3.6% | -2.1% | 1.2%
CC1CCCC(C)N1C(=O)c1ccccc1Nc1ccc(SC(F)F)cc1 (stereo not given) | ? | 5.62µM* | 1.0% | -16.2% | 1.1% | -3.1%

Compound activity from PubChem BioAssay.
